Test results: PubChem BioAssay (NCI)
Compounds without any hit were thinned out: in the full panel of roughly 83,000, 20% have a hit.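 Method: cells in 96-well plates; compound added at one concentration; 48 h incubation; percent growth measured; values under 10 scored active.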 A number with no mark means an inactive call. The source made the active and inactive calls.

What was measured:
Test in all cases: NCI-60 one-dose screen, 48 h (100 = growth as untreated, 0 = no growth, -100 = all killed)
Settings in all cases: 10 µM unless noted
[1] = system: DU-145 prostate
[2] = system: K-562 leukemia
[3] = system: MALME-3M melanoma
[4] = system: MDA-MB-231 breast
[5] = system: RXF 393 renal
[6] = system: SF-268 CNS
[7] = system: SF-295 CNS
[8] = system: SF-539 CNS
[9] = system: UACC-257 melanoma
[10] = system: M14 melanoma

Row | SMILES | growth [1] | growth [2] | growth [3] | growth [4] | growth [5] | growth [6] | growth [7] | growth [8] | growth [9] | growth [10]
1 | CN1CCN(c2ccc(Nc3nc(NCCCNS(=O)(=O)c4cccc5ccccc45)c4sccc4n3)cc2)CC1 | -6.73% (active) | 5.72% (active) | -91.6% (active) | -29% (active) | -87.1% (active) | -24.1% (active) | -71.8% (active) | -92.1% (active) | -89% (active) | -81.9% (active)
2 | CC1CCN(CC(=O)Nn2c(COc3ccccc3)nc3ccccc3c2=O)CC1 | 101% | 32.2% | 79.5% | 78.4% | 94.2% | 99.4% | 96.9% | 88.6% | 95.4% | 78.9%
3 | Oc1[nH]c2ccc(Cl)cc2c1N=Nc1nc(N=Nc2c(O)[nH]c3ccc(Cl)cc23)nc(N2CCCCC2)n1 | 68% | 39.3% | 58.8% | 64.5% | 86.8% | 54.5% | 24.3% | 79.5% | 105% | 81.1%
4 | Cc1ccc(-c2cc3nc(C(Cl)Cl)nc(-c4ccc(S(=O)(=O)N(C)C)cc4)n3n2)cc1 | 85.3% | 41% | 100% | 95.1% | 90.1% | 98.7% | 86.2% | 80.3% | 100% | 93.1%
5 | CN(C)S(=O)(=O)c1ccc(-c2nc(C(Cl)Cl)nc3cc(-c4ccccc4)nn23)cc1 | 79.2% | 52.2% | 15.3% | 48.8% | 84.4% | 88.2% | 86.7% | 77.8% | 105% | 74%
6 | CC1(C)CC[C@]2(C(=O)O)CC[C@]3(C)C(=CC[C@@H]4[C@@]5(C)CC[C@H](NOCCCN)C(C)(C)[C@@H]5CC[C@]43C)[C@@H]2C1 | 94.7% | 46.4% | 91.6% | 92.4% | 68.8% | 100% | 101% | 86.4% | 89.2% | 94.7%
7 | CCOC(=O)c1c(N)c(C#N)cn1Cc1ccc(Cl)cc1Cl | 93.5% | 24.8% | 85.6% | 43.9% | 63.1% | 80.5% | 80.2% | 73.3% | 92.7% | 72.4%
8 | O=C1/C(=C/c2cc(F)cc(F)c2)Cc2cc3c(cc21)OCO3 | 54.4% | 18.4% | 37.9% | 40.5% | 29% | 64.7% | 35.6% | 33.1% | 73.6% | 20.2%
9 | O=C1/C(=C/C=C/c2ccco2)SC(=S)N1Cc1ccccc1 | 93.8% | 71.2% | 87.2% | 92.7% | 95.3% | 89.7% | 97% | 101% | 91.6% | 92.1%
10 | COc1cc(C(=O)c2cc(C(C)=O)c3ccc(C)cn23)cc(OC)c1OC | 66.9% | 19.2% | 43.9% | 55.2% | 58.6% | 61.3% | 7.71% (active) | 34.7% | 76.7% | 16.1%
11 | CCOC(=O)c1c(NC(=O)c2cccc(C(F)(F)F)c2)sc2c1CCC(=O)C2 | 94.8% | 5.25% (active) | 58.3% | 55.2% | 25.6% | 27.7% | 24.3% | -9.48% (active) | 82.2% | 42.7%
12 | CC(C)(C)c1cc(NC(=O)Nc2ccc(-c3cn4c5c(sc4n3)CCc3c[nH]cc3-5)cc2)no1 | 32.6% | 1.04% (active) | 0.464% (active) | 30.3% | -24.4% (active) | 32.7% | -56.5% (active) | -4.46% (active) | 32.3% | 6.95% (active)
13 | COc1ccccc1/C=C/C(=O)c1nnn(-c2ccc(F)cc2)c1C | 3.67% (active) | 8.81% (active) | 70.6% | 65.6% | 40.7% | 66.2% | 64.3% | 20.7% | 71.3% | 62.3%
14 | CNC(=O)c1cc(N2CCc3cc(NC(=O)Nc4ccc(N5CCOCC5)c(C(F)(F)F)c4)ccc32)ccn1 | 27.2% | 7.92% (active) | 25.8% | 47.6% | -6.79% (active) | 47.8% | -21% (active) | 24.1% | 59.1% | 17%
15 | Brc1cccc(-c2cc(-c3ccc4c(c3)OC=CO4)[nH]n2)c1 | 54.8% | 13.6% | 25.6% | 53.2% | 60.2% | 64.6% | 38% | 49.3% | 67.5% | 15.7%
16 | N#Cc1c(-c2cccs2)cc(-c2cnccn2)nc1SCC(=O)N/N=C/c1ccncc1 | 112% | 96.1% | 120% | 102% | 105% | 106% | 99.4% | 97.6% | 107% | 110%
17 | Cc1cc(=O)oc2cc(OCCCOc3ccc(/C=C/C(=O)Nc4ccc(Br)cc4)cc3)ccc12 | 67.1% | 78.4% | 40.4% | 70.5% | 57.8% | 67.8% | 95.1% | 87.9% | 91.4% | 84%
18 | Cn1ncc2ncc(-c3ccc4ncc(C#N)c(N5CCc6cc(F)c(Cl)cc65)c4c3)cc21 | 30% | 39.7% | 39.5% | 26.7% | -17.4% (active) | 49.7% | 22.9% | 27.1% | 54.9% | 44.9%
19 | CSc1ccc(C(=NNS(=O)(=O)c2ccc(C)cc2)c2ccc(Cl)cc2)cc1 | 108% | 94.6% | 89.9% | 104% | 101% | 95.3% | 96.9% | 102% | 100% | 103%
20 | C=C(C=O)[C@@H]1CC[C@]2(C(=O)O)CC[C@]3(C)C(CC[C@@H]4[C@@](C)(CCC#N)[C@H](C(=C)C=O)CC[C@]43C)[C@@H]12 (stereo not given in full) | 43.2% | 4.17% (active) | 5.28% (active) | 43.8% | 44% | 64.9% | 62.7% | 13.4% | 12.4% | 13.2%
21 | CC1=C(C)C(=O)C(Nc2cccc(C(F)(F)F)c2)=C(Br)C1=O | 105% | -17.9% (active) | 101% | 69.2% | 105% | 97.7% | 106% | 96% | 88.1% | 99%
22 | Cc1ncn(-c2ccc(/C=N/Nc3ccnc4cc(Cl)ccc34)cc2)c1C | 8.97% (active) | 0.733% (active) | -88.7% (active) | -16.8% (active) | -43.7% (active) | 21.5% | -72.5% (active) | -60.7% (active) | -67.2% (active) | -88.5% (active)
23 | N#Cc1c(-c2cccs2)c(C#N)c(=O)n(Cc2nc3ccccc3[nH]2)c1N | 111% | 101% | 107% | 82.4% | 94.4% | 104% | 107% | 97.7% | 110% | 98.4%
24 | CCC1=Cc2c(OC)cccc2OC12C=Cc1c(OC)cccc1O2 (stereo not given) | 27.1% | 7.63% (active) | 50.9% | 11% | 1.82% (active) | 58.6% | 4.11% (active) | -5.65% (active) | 75.7% | 6.53% (active)
25 | C#CCOc1cccc(-c2nc(N)nc(Nc3ccccc3SSc3ccccc3Nc3nc(N)nc(-c4cccc(OCC#C)c4)n3)n2)c1 | 55.2% | 43.5% | 96.8% | 48.1% | 81.8% | -11.5% (active) | -69.8% (active) | 59.2% | 108% | 66.6%
26 | NC1C2CCC1CN(c1cnc(C(=O)Nc3cc(F)cc4cccnc34)cn1)C2 (stereo not given) | 71.2% | 3.9% (active) | 49.5% | 39.4% | 61.6% | 73.5% | 76.3% | 64.6% | 98.3% | 48.4%
